Out of some 47,000 compounds screened, about 2,800 (6%) were called active. The full list was thinned out, with actives kept by preference. Unmarked numbers belong to inactive results. No stated cut-off is given here; in the data, active means z-score above about 3 (passing the limit was not always enough); inactive means the rest.
molecular target: Endoribonuclease Dicer (Homo sapiens) (UniProt Q9UPY3); experiment: Dicer cleavage of pre-miR-21 blockers – biochemical, cat-ELCCA, chemiluminescence, primary screen (AID 1347074); conditions: cat-ELCCA pre-miR-21 Dicer processing, at 25 µM, stronger effect = higher value;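 further: plate controls were vehicle for no effect and no enzyme for full effect; higher signal means more uncleaved substrate so more Dicer inhibition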
Sequence (Q9UPY3 whole entry, looked up): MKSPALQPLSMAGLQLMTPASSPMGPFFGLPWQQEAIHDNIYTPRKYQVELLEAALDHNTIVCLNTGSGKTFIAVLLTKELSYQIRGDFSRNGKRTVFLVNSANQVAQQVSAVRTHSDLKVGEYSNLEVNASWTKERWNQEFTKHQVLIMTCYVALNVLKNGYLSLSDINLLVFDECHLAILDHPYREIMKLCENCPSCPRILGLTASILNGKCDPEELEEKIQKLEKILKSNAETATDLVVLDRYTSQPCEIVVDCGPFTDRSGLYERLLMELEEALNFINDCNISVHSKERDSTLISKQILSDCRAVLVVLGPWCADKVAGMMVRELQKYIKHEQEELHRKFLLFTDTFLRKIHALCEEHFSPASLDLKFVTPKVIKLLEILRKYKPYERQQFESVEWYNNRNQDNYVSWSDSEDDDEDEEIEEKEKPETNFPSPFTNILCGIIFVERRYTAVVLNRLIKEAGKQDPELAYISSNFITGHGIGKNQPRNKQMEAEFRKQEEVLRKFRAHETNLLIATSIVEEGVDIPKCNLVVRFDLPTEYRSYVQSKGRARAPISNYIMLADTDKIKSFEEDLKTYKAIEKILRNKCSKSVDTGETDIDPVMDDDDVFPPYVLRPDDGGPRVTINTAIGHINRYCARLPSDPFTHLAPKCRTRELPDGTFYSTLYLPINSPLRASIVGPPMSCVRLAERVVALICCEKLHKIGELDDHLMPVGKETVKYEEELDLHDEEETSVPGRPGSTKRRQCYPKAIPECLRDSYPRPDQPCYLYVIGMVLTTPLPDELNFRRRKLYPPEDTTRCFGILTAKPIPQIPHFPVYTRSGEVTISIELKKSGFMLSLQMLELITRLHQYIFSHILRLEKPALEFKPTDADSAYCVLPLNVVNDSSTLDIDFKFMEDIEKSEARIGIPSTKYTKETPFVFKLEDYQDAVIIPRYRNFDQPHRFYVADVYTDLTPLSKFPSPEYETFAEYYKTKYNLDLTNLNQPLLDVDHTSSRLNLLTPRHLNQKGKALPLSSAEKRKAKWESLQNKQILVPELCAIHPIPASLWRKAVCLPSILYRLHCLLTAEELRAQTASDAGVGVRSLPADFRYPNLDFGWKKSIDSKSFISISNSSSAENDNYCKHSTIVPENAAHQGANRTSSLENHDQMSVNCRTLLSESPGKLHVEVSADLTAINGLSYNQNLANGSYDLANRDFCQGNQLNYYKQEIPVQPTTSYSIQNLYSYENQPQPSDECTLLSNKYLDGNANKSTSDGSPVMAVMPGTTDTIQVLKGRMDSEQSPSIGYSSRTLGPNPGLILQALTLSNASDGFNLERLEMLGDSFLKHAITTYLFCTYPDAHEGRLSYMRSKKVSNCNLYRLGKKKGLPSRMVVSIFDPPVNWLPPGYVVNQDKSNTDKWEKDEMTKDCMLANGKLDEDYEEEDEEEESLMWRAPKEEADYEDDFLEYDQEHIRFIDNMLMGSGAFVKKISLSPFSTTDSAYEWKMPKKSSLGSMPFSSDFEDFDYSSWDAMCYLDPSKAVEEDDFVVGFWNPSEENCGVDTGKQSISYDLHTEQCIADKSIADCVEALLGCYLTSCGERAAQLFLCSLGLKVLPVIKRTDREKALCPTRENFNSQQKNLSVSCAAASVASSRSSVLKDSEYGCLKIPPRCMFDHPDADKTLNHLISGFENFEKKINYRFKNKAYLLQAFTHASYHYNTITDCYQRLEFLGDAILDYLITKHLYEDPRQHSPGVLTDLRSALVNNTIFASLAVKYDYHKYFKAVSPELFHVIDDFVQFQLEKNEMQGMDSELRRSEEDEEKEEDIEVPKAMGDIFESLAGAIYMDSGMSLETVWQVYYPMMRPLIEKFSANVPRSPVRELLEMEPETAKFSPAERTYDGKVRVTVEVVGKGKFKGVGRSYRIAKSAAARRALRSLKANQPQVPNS

| SMILES | z-score |
| --- | --- |
| CCS(=O)(=O)n1nc(-c2ccccc2)nc1SCc1ccccc1 | 3.99 (active) |
| CCOC(=O)c1c(C)nn(-c2ncccc2[N+](=O)[O-])c1C | -0.17 |
| O=C1C(=O)N(CCCn2ccnc2)C(c2ccco2)/C1=C(\O)c1ccccc1 (configuration not stated) | 2.79 |
| CC1(C)N=C(N)N=C(N)N1c1cc(Cl)c(Cl)cc1Cl | -0.47 |
| CC(C)c1ccc(C2N3CC4(C)CN2CC(C)(C3)C4)cc1 (configuration not stated) | 4.83 (active) |
| Cc1ccc(N2C(=O)c3oc4cc(C)c(C)cc4c(=O)c3C2c2ccc(O)cc2)nc1 (configuration not stated) | 0.43 |
| Cc1nn(Cc2ccc(C(=O)NCc3ccccn3)o2)c(C)c1[N+](=O)[O-] | 1.35 |
| CCOC(=O)c1c(NC(=O)c2cc3ccccc3o2)sc(C)c1C | 0.8 |
| Cn1c2c(c(=O)n(C)c1=O)C(c1ccc(F)cc1)C1=C(N2)c2ccccc2C1=O (configuration not stated) | 1.52 |
| Cc1cccc(C2C3=C(CCCC3=O)N=C3c4ccccc4C(=O)C32)c1 (configuration not stated) | 2.43 |
| Cc1cc(C)c2c(c1)C(=O)C(c1cc(=O)c3ccccc3[nH]1)C2=O (configuration not stated) | 1.92 |
| CC(Oc1cccc2c(=O)c3ccccc3oc12)C(=O)O (configuration not stated) | -0.48 |
| Fc1cccc(-c2nn3c(COc4ccccc4)nnc3s2)c1 | 0.92 |
| CCN(CC)C(=O)c1c(NC(=O)c2cccs2)sc2c1CCCCC2 | -1.54 |
| CCCOC(=O)C1=C(C)Nc2nnnn2C1c1cc(Br)ccc1OC (configuration not stated) | 3.54 (active) |
| CC(C)(C)NC(=O)c1nn2c(C(F)(F)F)cc(-c3ccccc3)nc2c1Cl | -0.55 |
| CC(=O)NC(Cc1c[nH]c2ccccc12)C(=O)O (configuration not stated) | 2.44 |
| NC(=S)N/N=C/c1ccc(Cl)c(Cl)c1 | -1.14 |
| CC(C)OC(=O)C1C(=O)CC(C)(O)C(C(=O)OC(C)C)C1c1ccc(O)cc1 (configuration not stated) | -0.2 |
| O=C(NCCC(O)C(=O)O)OCc1ccccc1 (configuration not stated) | -1.43 |
| CC(C)N1CCC(=O)N(c2ccccc2Cl)C1=O | 5.02 (active) |
| C=CCN(C(=O)c1ccccc1Cl)c1ccccc1C(=O)NCC(=O)OCC | -0.79 |
| O=C(OCCN1CCCCC1)C1COc2ccccc2O1 (configuration not stated) | 3.41 (active) |

| SMILES | z-score |
| --- | --- |
| CCCc1nnc2n1Nc1nc3ccccc3nc1S2 | 0.21 |
| COc1cc(OC)cc(-c2nc(-c3ccc(-c4ccccc4)nc3OC)no2)c1 | 1.1 |
| O=c1c2cc(-c3ccccc3)sc2n(Cc2ccccc2Cl)c(=O)n1-c1ccccc1 | 0.38 |
| Cc1ccc(C(=O)Nc2ccccc2Sc2nc3ccccc3c(C)c2C#N)cc1 | -1.01 |
| Cc1c(C#N)c(NC(=O)c2ccc(Cl)cc2)n(CC2CC2)c1C | 0.46 |
| O=C(Nc1ccccc1)O/N=C1\CCSC1 | 0.99 |
| CCCCc1c(COC)nc(-c2ccc(Cl)cc2)[nH]c1=O | 3.16 (active) |
| O=C1c2cccnc2C(=O)N1c1ccc(-c2nc3ccccc3o2)cc1 | 2.88 |
| O=C(NCc1cccnc1)c1cnc2ccccc2n1 | 0.67 |
| COC(=O)c1c(NC(=O)COc2ccccc2)sc2c1CCCC2 | 0.4 |
| Cc1cc(-c2ccccc2)n2nc(-c3ccccc3)cc2n1 | 0.87 |
| COC(=O)c1scc(C)c1NC(=O)C1=Cc2cc(Cl)ccc2OC1 | -0.31 |
| CC(C)(C)n1cnnc1Sc1ccc([N+](=O)[O-])cn1 | 2.43 |
| CCCCN(CC)c1ncnc2ccc(C)cc12 | 3.53 (active) |
| CCOC(=O)c1c(NC(=O)c2sc3nc(C)cc(COC)c3c2N)sc2c1CCCC2 | -1.64 |
| N#Cc1cn(Cc2ccccc2Cl)c(=O)[nH]c1=O | 0.24 |
| CCCCSC1=C(C#N)C(=O)NC(C)S1 (configuration not stated) | 1.98 |
| CCOC(=O)c1sc(SC(C)C)c2c1CC(C)(C)CC2=O | -1.12 |
| O=S(=O)(c1ccc(C2Nc3ccc(Cl)cc3C3C=CCC32)cc1)N1CCOCC1 (configuration not stated) | -0.43 |
| CSc1n[nH]c(N)c1-c1ccccn1 | 6.44 (active) |
| O=C1C(=O)N(c2cccnc2)C(c2ccc(Br)cc2)/C1=C(\O)c1ccc(Cl)cc1 (configuration not stated) | 0.32 |
| O=c1[nH]c(SCc2ccccc2)nnc1-c1ccccc1 | 0.5 |
| CCCCOCC1CC2(CC(C)(c3csc(Nc4ccccc4Cl)n3)OC2=O)C(=O)O1 (configuration not stated) | 0.26 |

| SMILES | z-score |
| --- | --- |
| Cc1ccc2oc(-c3cccc(N4C(=O)c5cccnc5C4=O)c3)nc2c1 | -1 |
| CCn1c(CSc2nc(-c3ccc(Cl)cc3)cn2-c2ccc(C)cc2)n[nH]c1=S | 5.38 (active) |
| CCN1C(=O)C2(/C(=C(/O)c3ccc(OC)c(C)c3)C(=O)C(=O)N2CCCOC)c2ccccc21 (configuration not stated) | 1.63 |
| OC(CN1CCN(C(c2ccccc2)c2ccccc2)CC1)Oc1cccc(C(F)(F)F)c1 (configuration not stated) | 2.86 |
| CN(C)c1ccc(C2Nc3ccccc3NC3=C2C(=O)CC(c2ccc(Cl)cc2)C3)cc1 (configuration not stated) | 1.16 |
| CCCCc1ccc(-n2c(-c3ccc(F)cc3)coc2=O)cc1 | 9.25 (active) |
| CCSCCOC(=O)C1=C(C)NC2=C(C(=O)CC(c3cccs3)C2)C1c1ccsc1 (configuration not stated) | 1.85 |
| O=C(O)CCC(=O)c1ccc2ccccc2c1 | 0.56 |
| CCOC(=O)c1sc(SC)c(-c2ccccc2)c1N | 11.5 (active) |
| CCOCCOC(=O)C1=C(C)NC2=C(C(=O)CC(c3cccs3)C2)C1c1ccc(OC(C)=O)cc1 (configuration not stated) | 0.06 |
| Cc1oc2cc(Br)c(OC(=O)c3ccco3)cc2c1C(=O)OC(C)C | 1.65 |
| Cn1nc(Oc2nc(N3CCCCC3)nc(N3CCCCC3)n2)ccc1=O | 1.65 |
| COc1ccc(S(=O)(=O)N2CCCCC2)cc1Br | 4.32 (active) |
| CCOC(=O)/C(=N\Nc1ccccc1)c1csc(N)n1 | 0.02 |
| COC(=O)c1sc(C(F)(F)F)c(-c2ccccc2)c1S(=O)(=O)N(C)C | 0.21 |
| COc1ccc(-c2n[nH]c(=S)n2-c2ccc(Cl)cc2C)cc1 | -1.05 |
| CCOC(=O)C1=C(C)Nc2nnnn2C1c1ccc(O)cc1 (configuration not stated) | -2.24 |
| COc1cccc(/C=N/NC(=O)c2cc(C)nc3ccc(Br)cc23)c1O | 2.93 |
| Cc1cc(C)n(C(=O)COc2ccc3ccccc3c2Br)n1 | 2.85 |
| COc1cc(C(=O)NCC2CCCO2)c(OC)cc1C(=O)NCC1CCCO1 (configuration not stated) | 1.74 |
| O=C1COCC(=O)N1c1ccc(F)cc1F | 2.81 |
